The campaign covered roughly 16,000 compounds. About 2,600 (16%) were called active. Not shown: some 20% with an inconclusive outcome. The sample holds actives, similar compounds and a random draw of the others, so the mix is not that of the screen. Unmarked numbers belong to inactive results. Calls follow the shape of the dose curve; as a rule, active = well fitted curve in the direction sought with a large enough effect; inconclusive = small, poorly fitted or top-dose-only effect, or effect the other way; inactive = no such curve, though single readings can be large or run the other way.
The compounds below were run against Cytochrome P450 2D6 (Homo sapiens) (UniProt P10635) (assay: Cytochrome panel assay with activity outcomes). Conditions: recombinant CYP, pro-luciferin dealkylation, luminescence, p450-cyp2d6; series mostly up to 57.1 µM; activity, negative = inhibition: at the top concentration.
Chain of Cytochrome P450 2D6 (Homo sapiens) (P10635 whole entry, looked up): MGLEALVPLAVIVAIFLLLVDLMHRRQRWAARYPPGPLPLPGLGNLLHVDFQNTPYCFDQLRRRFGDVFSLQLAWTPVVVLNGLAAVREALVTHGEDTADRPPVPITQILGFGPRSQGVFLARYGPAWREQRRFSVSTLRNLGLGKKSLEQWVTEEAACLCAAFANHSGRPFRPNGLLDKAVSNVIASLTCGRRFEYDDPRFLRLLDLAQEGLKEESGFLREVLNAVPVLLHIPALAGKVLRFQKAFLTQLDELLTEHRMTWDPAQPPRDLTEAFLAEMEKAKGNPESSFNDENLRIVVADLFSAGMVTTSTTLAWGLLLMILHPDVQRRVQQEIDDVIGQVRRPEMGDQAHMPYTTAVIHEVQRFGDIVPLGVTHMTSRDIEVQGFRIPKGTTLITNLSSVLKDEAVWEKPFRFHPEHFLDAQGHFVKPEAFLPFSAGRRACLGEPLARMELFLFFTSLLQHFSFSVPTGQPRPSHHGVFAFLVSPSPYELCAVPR
For `NCCP(=O)(O)O`, the “activity, negative = inhibition” value was 19.4% [at 11.4 µM]. For `O=[N+]([O-])c1ccc2nc(N3CCNCC3)ccc2c1`, the “activity, negative = inhibition” value was -12.8%. For `CN(C)c1ccc(NC(=O)CN2C(=O)CN=C(c3ccccc3)c3ccccc32)cc1`, the “activity, negative = inhibition” value was -11.3%. `Cc1ccc2c(c1)C1CN(C)CCC1N2C(=O)Nc1cccc(Cl)c1` (stereo unspecified) was tested, and the AC50 was 1000 nM (active). In the case of `CC(=O)c1ccc2c(c1)N(CCCN(C)C)c1ccccc1S2`, the AC50 is reported as 2510 nM (active). With `CCn1cnc2c(Nc3cccc(Cl)c3)nc(N[C@@H]3CCCC[C@H]3N)nc21` the AC50 was 25100 nM (active). For `CN(C(=O)Cc1ccccc1)[C@H](CN1CCCC1)c1ccccc1`, the AC50 was 3160 nM (active). For `Clc1cc(I)cc(Cl)c1NC1=NCCN1`, the AC50 was 3980 nM (active). `CCCc1cc2c(n1Cc1ccc(C)cc1)C(C)C1CN(C(=O)c3ccccc3)C(C)(C(=O)OC)C21` (stereo unspecified) was tested, and the “activity, negative = inhibition” value was -18%. For `CN(C)CCC(=O)[C@@]1(O)CC[C@H]2[C@H]3CC=C4C[C@@H](O)CC[C@]4(C)[C@H]3CC[C@]21C`, the “activity, negative = inhibition” value was -9.11% [at 11.4 µM]. With `N#CCCCC[N+]12CN3CN(CN(C3)C1)C2` the “activity, negative = inhibition” value was 1.51% [at 11.4 µM]. For `O=C(O)Cc1cccnc1C(=O)O`, the “activity, negative = inhibition” value was 9%. `Brc1c(NC2=NCCN2)ccc2nccnc12` was tested, and the “activity, negative = inhibition” value was -11.4%. `CN(C)CC/C=C1\c2ccccc2Sc2ccc(Cl)cc21` was tested, and the AC50 was 2510 nM (active). In the case of `O=C(O)Cc1ccc([N+](=O)[O-])cc1[N+](=O)[O-]`, the activity, negative = inhibition is reported as 5.45% [at 11.4 µM]. For `O=C(C1CC(=O)N(C2CCCC2)C1)N1CCC2(CC1)OCCO2` (stereo unspecified), the “activity, negative = inhibition” value was 13.9%. In the case of `COC[C@H]1OC(=O)c2coc3c2[C@@]1(C)C1=C(C3=O)[C@H]2CCC(=O)[C@@]2(C)C[C@H]1OC(C)=O`, the “activity, negative = inhibition” value is reported as -0.794%. With `CC(=Nc1c(C)n(C)n(-c2ccccc2)c1=O)c1c(O)n(Cc2ccccc2)c(=O)[nH]c1=O` the AC50 was “inactive”. In the case of `CCCCCCN=Cc1c(O)n(C)c(=O)n(C)c1=O`, the “activity, negative = inhibition” value is reported as -19%. With `C[C@]12CC[C@H](O)C[C@@H]1CC[C@H]1[C@H]2CC[C@]2(C)[C@H](C(=O)CO)CC[C@@H]12` the “activity, negative = inhibition” value was -4.84%. For `CN(C)CCC=C1c2ccccc2CCc2ccccc21`, the AC50 was 7940 nM (active). In the case of `CCN(CC)c1ccc(/C=C2/C(=O)NC(=O)N(CC3CCCO3)C2=O)cc1` (stereo unspecified), the “activity, negative = inhibition” value is reported as -5.7%. In the case of `Cc1ccc(N2C(=O)/C(=C/N3CCN(C(=O)c4ccco4)CC3)C(=O)NC2=S)cc1C`, the AC50 is reported as 28.2 nM (active). In the case of `O=C(O)Cc1cnc[nH]1`, the “activity, negative = inhibition” value is reported as -2.85%. For `CC1(C)N=C(N)N=C(N)N1c1cccc(C(=O)Nc2ccc(S(=O)(=O)F)cc2)c1`, the AC50 was 2000 nM (active). Work on `Cc1ccc(OP(=O)(Oc2ccc(C)cc2)N2C=Cc3ccccc3[C@H]2C#N)cc1` yielded an activity, negative = inhibition of -6.26% [at 11.4 µM].

Reference: PubChem BioAssay AID1851 (National Center for Advancing Translational Sciences (NCATS), 2009)
% is scaled to controls: 0 for no effect and ±100 for the full control effect.
